In PubChem BioAssay (EPA / NIEHS):
Calls of active or inactive are those of the source. The calls were made as follows: active = hit-call score of the fitted dose curve at least 0.9, where 1 is the maximum; inactive = score below 0.9.

What was measured:
Conditions in all cases: mRNA level, 48 h; actives raise or lower the signal
CYP4A11 (gene 1579) = assay: LTEA_HepaRG_CYP4A11: Life Technologies and Expression Analysis (LTEA) Assay for CYP4A11 using HepaRG (AID 2283486)
How it was run: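 Differentiated HepaRG cells, 48 h after plating, exposed in duplicate for 48 h to 8 half-log concentrations up to 100 uM in 0.5% DMSO in serum-free induction medium. CYP4A11 mRNA measured by TaqMan qRT-PCR, normalized to ACTB, GAPDH and POLR2A.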

[1] = read-out: DNA damage-inducible transcript 3 (DDIT3), DDIT3 (gene 1649); assay: LTEA_HepaRG_DDIT3: Life Technologies and Expression Analysis (LTEA) Assay for DNA damage-inducible transcript 3 (DDIT3) using HepaRG (AID 2283488)
How it was run: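 Cells are human HepaRG liver cells treated for 48 h with eight half-log concentrations up to 100 uM in 0.5% DMSO. Transcript levels come from qRT-PCR normalized to three housekeeping genes, with activity fitted in both directions relative to vehicle.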

[2] = read-out: Pro-epidermal growth factor (Homo sapiens) (UniProt P01133); assay: LTEA_HepaRG_EGF: Life Technologies and Expression Analysis (LTEA) Assay for Epidermal growth factor (EGF) using HepaRG (AID 2283489)
How it was run: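 HepaRG cells (~100,000/well, 48 h pre-culture) exposed in duplicate for 48 h in serum-free induction medium to 8 half-log concentrations up to 100 uM in 0.5% DMSO. EGF mRNA by qRT-PCR, normalized to ACTB/GAPDH/POLR2A; bidirectional fit versus DMSO.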

[3] = read-out: Ezrin (EZR), EZR (gene 7430); assay: LTEA_HepaRG_EZR: Life Technologies and Expression Analysis (LTEA) Assay for Ezrin (EZR) using HepaRG (AID 2283491)
How it was run: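 Read-out is EZR transcript level by qRT-PCR, normalized to three housekeeping genes and fitted bidirectionally against the DMSO control. Human HepaRG cells received test chemicals for 48 h at eight half-log concentrations up to 100 uM in 0.5% DMSO.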

[4] = read-out: Cytochrome P450 3A7 (Homo sapiens) (UniProt P24462); assay: LTEA_HepaRG_CYP3A7: Life Technologies and Expression Analysis (LTEA) Assay for CYP3A7 using HepaRG (AID 2283492)
How it was run: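 Differentiated HepaRG cells in serum-free induction medium exposed 48 h in duplicate to 8-point half-log series from 100 uM top in 0.5% DMSO. CYP3A7 mRNA by qRT-PCR, normalized to ACTB/GAPDH/POLR2A, bidirectional fit versus DMSO.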

CYP3A5 (gene 1577) = assay: LTEA_HepaRG_CYP3A5: Life Technologies and Expression Analysis (LTEA) Assay for CYP3A5 using HepaRG (AID 2283493)
How it was run: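 Human HepaRG hepatic cells receive 48 h chemical treatment at eight concentrations (half-log steps from 100 uM) in 0.5% DMSO. Expression of CYP3A5 is quantified by Fluidigm qRT-PCR and normalized to three reference genes.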

[5] = read-out: Fatty Acid-Binding Protein 1 (FABP1), FABP1 (gene 2168); assay: LTEA_HepaRG_FABP1: Life Technologies and Expression Analysis (LTEA) Assay for Fatty Acid-Binding Protein 1 (FABP1) using HepaRG (AID 2283494)
How it was run: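 FABP1 expression by TaqMan qRT-PCR, normalised to three housekeeping genes, in HepaRG cells after 48 h chemical treatment. Eight-point half-log series topping at 100 uM in 0.5% DMSO, duplicates; gain or loss fitted relative to vehicle.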

[6] = read-out: Cytochrome P450 4A22 (Homo sapiens) (UniProt Q5TCH4); assay: LTEA_HepaRG_CYP4A22: Life Technologies and Expression Analysis (LTEA) Assay for Cytochrome P450 4A22 (CYP4A22) using HepaRG (AID 2283495)
How it was run: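 Differentiated HepaRG cells in serum-free induction medium exposed 48 h in duplicate to eight half-log concentrations up to 100 uM in 0.5% DMSO. CYP4A22 mRNA quantified by TaqMan qRT-PCR, normalized to ACTB, GAPDH and POLR2A; bidirectional fit versus DMSO.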

[7] = read-out: Cytochrome P450 7A1 (Homo sapiens) (UniProt P22680); assay: LTEA_HepaRG_CYP7A1: Life Technologies and Expression Analysis (LTEA) Assay for Cytochrome P450 7A1 (CYP7A1) using HepaRG (AID 2283496)
How it was run: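 HepaRG, 48 h exposure, 8-pt half-log series from 100 uM, 0.5% DMSO vehicle, duplicates. Readout: TaqMan qRT-PCR mRNA vs three housekeeping genes; bidirectional curve fit against DMSO baseline.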

[8] = read-out: Glutathione S-Transferase (GSTA2), GSTA2 (gene 2939); assay: LTEA_HepaRG_GSTA2: Life Technologies and Expression Analysis (LTEA) Assay for Glutathione S-Transferase (GSTA2) using HepaRG (AID 2283497)
How it was run: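 GSTA2 transcript levels came from Fluidigm TaqMan qRT-PCR normalized to three housekeeping genes, fitted in both directions against DMSO. HepaRG cultures received chemicals for 48 h in serum-free induction medium (0.5% DMSO), 8 half-log concentrations up to 100 uM, duplicate.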

[9] = read-out: Glutamate-cysteine ligase catalytic (GCLC), GCLC (gene 2729); assay: LTEA_HepaRG_GCLC: Life Technologies and Expression Analysis (LTEA) Assay for Glutamate-cysteine ligase catalytic (GCLC) using HepaRG (AID 2283498)
How it was run: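 Expression by TaqMan qRT-PCR, normalized to three housekeeping genes (ACTB, GAPDH, POLR2A), with up- or down-regulation fitted against DMSO. HepaRG cells dosed in duplicate for 48 h with 8 half-log concentrations up to 100 uM, vehicle 0.5% DMSO.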

[10] = read-out: growth arrest and DNA damage 45 (GADD45G), GADD45G (gene 10912); assay: LTEA_HepaRG_GADD45G: Life Technologies and Expression Analysis (LTEA) Assay for growth arrest and DNA damage 45 (GADD45G) using HepaRG (AID 2283499)
How it was run: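 Differentiated human HepaRG cells, 48 h post-plating, exposed 48 h in serum-free induction medium to 8 half-log concentrations (top 100 uM, 0.5% DMSO) in duplicate. GADD45G mRNA measured by Fluidigm TaqMan qRT-PCR, normalized to ACTB, GAPDH, POLR2A; bidirectional fit versus DMSO.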

[11] = read-out: Glutamate-cysteine ligase regulatory (GCLM), GCLM (gene 2730); assay: LTEA_HepaRG_GCLM: Life Technologies and Expression Analysis (LTEA) Assay for Glutamate-cysteine ligase regulatory (GCLM) using HepaRG (AID 2283500)
How it was run: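 Endpoint is GCLM transcript level by qRT-PCR, normalized to three housekeeping genes, after 48 h chemical exposure of human HepaRG cells (0.5% DMSO vehicle, top 100 uM, half-log dilutions). Fitting was bidirectional relative to DMSO.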

[12] = read-out: Glutathione S-transferase M3 (GSTM3), GSTM3 (gene 2947); assay: LTEA_HepaRG_GSTM3: Life Technologies and Expression Analysis (LTEA) Assay for Glutathione S-transferase M3 (GSTM3) using HepaRG (AID 2283501)
How it was run: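 Differentiated human HepaRG cells were exposed in duplicate for 48 h in serum-free induction medium, 8 points from 100 uM top in half-log steps, 0.5% DMSO. GSTM3 mRNA was measured by TaqMan qRT-PCR, normalized to ACTB, GAPDH and POLR2A; bidirectional fit versus DMSO.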

[13] = read-out: Heat shock 70 kDa protein 1 (HSPA1A), gene 3303; assay: LTEA_HepaRG_HSPA1A: Life Technologies and Expression Analysis (LTEA) Assay for Heat shock 70 kDa protein 1 (HSPA1A) using HepaRG (AID 2283502)
How it was run: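 Cells were plated and cultured for 48 h, then switched to serum-free induction medium. Chemicals were added at eight half-log concentrations up to 100 uM for 48 h. RNA was then isolated and HSPA1A measured by qRT-PCR with bidirectional curve fitting against DMSO.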

[14] = read-out: Hypoxia-inducible factor 1-alpha (Homo sapiens) (UniProt Q16665); assay: LTEA_HepaRG_HIF1A: Life Technologies and Expression Analysis (LTEA) Assay for Hypoxia-inducible factor 1 (HIF1A) Trancription factor using HepaRG (AID 2283503)
How it was run: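 HIF1A transcript level read by qRT-PCR (ACTB, GAPDH, POLR2A normalization) after 48 h chemical exposure of HepaRG cultures. Eight half-log concentrations, top 100 uM, 0.5% DMSO vehicle, duplicates; bidirectional curve fit against DMSO baseline.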

[15] = read-out: 3-Hydroxy-3-Methylglutaryl-CoA Synthase 2 (HMGCS2), HMGCS2 (gene 3158); assay: LTEA_HepaRG_HMGCS2: Life Technologies and Expression Analysis (LTEA) Assay for 3-Hydroxy-3-Methylglutaryl-CoA Synthase 2 (HMGCS2) using HepaRG (AID 2283504)
How it was run: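 Human HepaRG cells in serum-free induction medium were exposed in duplicate for 48 h to 8-point half-log series from 100 uM top in 0.5% DMSO. HMGCS2 mRNA measured by TaqMan qRT-PCR, normalised to ACTB, GAPDH, POLR2A; bidirectional fit versus DMSO.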

HGF (gene 3082) = assay: LTEA_HepaRG_HGF: Life Technologies and Expression Analysis (LTEA) Assay for Hepatocyte Growth Facto (HGF) using HepaRG (AID 2283505)
How it was run: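 Differentiated HepaRG cells in serum-free induction medium exposed 48 h in duplicate, 8 half-log concentrations from 100 uM in 0.5% DMSO. HGF mRNA by qRT-PCR, normalised to ACTB, GAPDH, POLR2A; bidirectional fitting.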

[16] = read-out: Cytochrome P450 3A4 (Homo sapiens) (UniProt P08684); assay: LTEA_HepaRG_CYP3A4: Life Technologies and Expression Analysis (LTEA) Assay for CYP3A4 using HepaRG (AID 2283487)
How it was run: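 HepaRG, 48 h exposure, 8-pt CRC from 100 uM (half-log), 0.5% DMSO, duplicates; serum-free induction medium. Readout: CYP3A4 mRNA, qRT-PCR, ACTB/GAPDH/POLR2A normalization. Bidirectional fit vs DMSO.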

[17] = read-out: Early growth response protein 1 (EGR1) transcription factor, EGR1 (gene 1958); assay: LTEA_HepaRG_EGR1: Life Technologies and Expression Analysis (LTEA) Assay for Early growth response protein 1 (EGR1) transcription factor using HepaRG (AID 2283490)
How it was run: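 EGR1 transcript levels quantified by qRT-PCR (Fluidigm arrays) against three housekeeping genes after 48 h chemical exposure of HepaRG cells. Eight-point half-log series topping at 100 uM, 0.5% DMSO vehicle, analyzed for gain or loss.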

Measured: AC50

Sequence of Cytochrome P450 3A7 (Homo sapiens) (P24462 whole entry, looked up): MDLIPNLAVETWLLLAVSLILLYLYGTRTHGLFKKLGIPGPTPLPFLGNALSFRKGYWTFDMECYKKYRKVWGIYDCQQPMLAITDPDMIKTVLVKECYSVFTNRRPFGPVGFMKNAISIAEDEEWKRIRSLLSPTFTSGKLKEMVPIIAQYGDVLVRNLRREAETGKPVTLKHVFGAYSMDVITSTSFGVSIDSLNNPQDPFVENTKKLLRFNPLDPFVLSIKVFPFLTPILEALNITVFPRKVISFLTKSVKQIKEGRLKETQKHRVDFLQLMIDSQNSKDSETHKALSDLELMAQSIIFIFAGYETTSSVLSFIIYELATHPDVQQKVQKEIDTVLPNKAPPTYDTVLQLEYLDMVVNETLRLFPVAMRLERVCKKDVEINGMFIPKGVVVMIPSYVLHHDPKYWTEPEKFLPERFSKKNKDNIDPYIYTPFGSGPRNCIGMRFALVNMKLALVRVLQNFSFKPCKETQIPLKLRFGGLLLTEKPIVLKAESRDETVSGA
Sequence of Cytochrome P450 3A4 (Homo sapiens) (P08684 whole entry, looked up): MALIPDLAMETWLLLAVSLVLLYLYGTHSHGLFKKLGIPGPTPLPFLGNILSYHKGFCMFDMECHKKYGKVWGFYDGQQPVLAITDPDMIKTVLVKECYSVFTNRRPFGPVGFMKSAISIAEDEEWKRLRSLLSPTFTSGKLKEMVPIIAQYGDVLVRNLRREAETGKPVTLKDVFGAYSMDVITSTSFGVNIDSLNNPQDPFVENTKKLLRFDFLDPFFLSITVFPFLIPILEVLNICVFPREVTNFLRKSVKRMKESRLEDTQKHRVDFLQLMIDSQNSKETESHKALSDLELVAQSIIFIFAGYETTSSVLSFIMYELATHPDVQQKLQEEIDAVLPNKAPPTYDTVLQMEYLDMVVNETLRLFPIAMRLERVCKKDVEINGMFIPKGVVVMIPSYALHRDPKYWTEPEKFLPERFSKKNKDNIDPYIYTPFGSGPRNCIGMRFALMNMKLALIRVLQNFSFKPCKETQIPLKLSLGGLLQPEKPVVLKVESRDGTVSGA
Sequence of Hypoxia-inducible factor 1-alpha (Homo sapiens) (Q16665 whole entry, looked up): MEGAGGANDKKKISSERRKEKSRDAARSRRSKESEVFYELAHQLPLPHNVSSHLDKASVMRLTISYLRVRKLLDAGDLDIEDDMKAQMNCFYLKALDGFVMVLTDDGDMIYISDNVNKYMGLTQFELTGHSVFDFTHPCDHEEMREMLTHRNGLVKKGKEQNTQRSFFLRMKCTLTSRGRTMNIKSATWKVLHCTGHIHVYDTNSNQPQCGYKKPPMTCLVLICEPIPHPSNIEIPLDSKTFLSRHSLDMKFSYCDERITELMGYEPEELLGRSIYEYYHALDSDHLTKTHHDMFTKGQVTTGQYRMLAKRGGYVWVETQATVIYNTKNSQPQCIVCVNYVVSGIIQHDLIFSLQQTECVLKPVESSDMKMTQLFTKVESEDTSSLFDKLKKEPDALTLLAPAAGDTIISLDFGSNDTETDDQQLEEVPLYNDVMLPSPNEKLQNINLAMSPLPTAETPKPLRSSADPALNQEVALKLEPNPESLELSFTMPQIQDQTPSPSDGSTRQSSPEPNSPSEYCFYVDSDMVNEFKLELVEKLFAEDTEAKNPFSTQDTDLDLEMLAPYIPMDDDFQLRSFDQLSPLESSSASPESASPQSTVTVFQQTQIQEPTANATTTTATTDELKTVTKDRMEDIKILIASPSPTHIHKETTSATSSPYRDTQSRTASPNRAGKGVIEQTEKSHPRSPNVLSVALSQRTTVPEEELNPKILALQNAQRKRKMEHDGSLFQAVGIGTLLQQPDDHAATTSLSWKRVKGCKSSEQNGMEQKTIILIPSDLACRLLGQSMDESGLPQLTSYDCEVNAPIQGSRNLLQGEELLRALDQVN

O=[N+]([O-])c1ccc(Oc2ccc(Cl)cc2Cl)cc1
active: [1] 50 µM | [4] 2.45 µM | [9] 27.1 µM | [11] 50 µM
not listed: [16] | [17]
inactive: all other assays above

CN(C)c1ccccc1
inactive: all assays above

CN(C)[C@@H]1C(=O)C(C(N)=O)=C(O)[C@@]2(O)C(=O)C3=C(O)c4c(O)cccc4[C@@](C)(O)[C@H]3C[C@@H]12
not listed: [14]
inactive: all other assays above
